# Laboratory results from PubChem BioAssay AID504339 (National Center for Advancing Translational Sciences (NCATS), 2011).
# The campaign covered roughly 390,000 compounds. About 17,000 (4.4%) were called active. Another 8% or so got no clear call; they are omitted. The full list was thinned out, with actives kept by preference. A number with no mark means an inactive call. The call rests on the fitted dose curve; in most records, active means well fitted inhibition curve with a large enough effect; inconclusive means small, poorly fitted or top-dose-only effect; inactive means no such curve, though single readings can be large or run the other way.
# Target: Lysine-specific demethylase 4A (Homo sapiens) (UniProt O75164)
# Sequence (O75164 whole entry, looked up, the tested form may be a part): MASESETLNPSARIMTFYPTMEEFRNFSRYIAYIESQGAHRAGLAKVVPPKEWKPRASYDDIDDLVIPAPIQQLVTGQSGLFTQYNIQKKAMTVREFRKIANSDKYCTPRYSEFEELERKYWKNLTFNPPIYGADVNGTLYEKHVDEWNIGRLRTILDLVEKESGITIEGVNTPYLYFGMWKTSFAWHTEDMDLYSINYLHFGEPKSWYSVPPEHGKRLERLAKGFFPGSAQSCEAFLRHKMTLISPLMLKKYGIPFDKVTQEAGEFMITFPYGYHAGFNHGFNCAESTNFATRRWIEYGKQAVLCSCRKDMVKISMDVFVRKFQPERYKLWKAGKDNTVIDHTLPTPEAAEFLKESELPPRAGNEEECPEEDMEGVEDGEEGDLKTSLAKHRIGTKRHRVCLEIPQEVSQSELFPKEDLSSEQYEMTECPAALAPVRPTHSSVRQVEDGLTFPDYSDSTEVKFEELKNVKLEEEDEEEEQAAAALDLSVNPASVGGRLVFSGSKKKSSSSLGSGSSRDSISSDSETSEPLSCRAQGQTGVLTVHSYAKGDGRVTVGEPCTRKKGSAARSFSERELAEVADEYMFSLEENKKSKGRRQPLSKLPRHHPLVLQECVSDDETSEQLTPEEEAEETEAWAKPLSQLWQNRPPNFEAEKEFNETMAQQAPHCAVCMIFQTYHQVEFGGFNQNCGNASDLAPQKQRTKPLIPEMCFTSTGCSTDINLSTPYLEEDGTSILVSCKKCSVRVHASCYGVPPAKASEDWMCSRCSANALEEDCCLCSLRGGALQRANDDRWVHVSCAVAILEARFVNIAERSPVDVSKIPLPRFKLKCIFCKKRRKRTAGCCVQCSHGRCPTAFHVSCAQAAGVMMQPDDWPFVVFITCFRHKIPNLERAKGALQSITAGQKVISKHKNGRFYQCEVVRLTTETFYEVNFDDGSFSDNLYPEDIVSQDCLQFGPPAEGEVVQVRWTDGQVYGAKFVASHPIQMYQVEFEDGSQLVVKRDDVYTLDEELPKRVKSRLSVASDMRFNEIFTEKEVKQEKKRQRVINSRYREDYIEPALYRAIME
# Experiment: qHTS Assay for Inhibitors of JMJD2A-Tudor Domain; further: nearly all actives have a fitted effect of over 50% in size
# Settings: AlphaScreen JMJD2A-Tudor / H3K4me3 peptide binding; series mostly up to 114 µM; activity change, negative = inhibition: at the top concentration
# From the text: JMJD2A is a jumonji-domain-containing lysine demethylase that uses Fe(II) together with 2-OG to effect oxidative demethylation of histones. Methylation is one of many […] modification that affect epigenetic transcription. […] It is proposed that the functions of JmjD2A binding to the histones, is to maintain marks after they are installed and to spread the modifications by […], establishing a self-propagating cycle for rapid methylation over a large area of chromatin. […] Thus, small molecule targeting of the JMJD2A-tudor domain interaction with its target methylhistone mark is expected to enable sophisticated experiments probing the fine regulatory pathways leading to selective demethylation of a given methyllysine locus based on the methylation state of adjacent histone marks. A quantitative high throughput AlphaScreen has been developed to identify small molecule inhibitors based on a protocol published by NCGC and SGC [4].
# Although AlphaScreen has significant advantages with its utility in a variety of epigenetic target assays, the primary screening data provided in this deposition should be used with caution due to the prevalence of screening artifacts. The top compound concentration tested was high (>100uM) in this assay, which increases number of actives and potential artifacts. An AlphaScreen counterscreen is highly recommended to be run against any putative actives to eliminate non-specific artifacts. Alternatively, one can use other AlphaScreen assays in PubChem to filter out promiscuous hits.
# [1] Lee, J. et al. Distinct binding modes specify the recognition of methylated histone H3K4 and H4K20 by JMJD2A-tudor. Nat Struct Mol Biol. 15(1); 109-11. 2008. PMID: 18084306
# [2] Yasgar, et al. Compound Management for Quantitative High-Throughput Screening. JALA. 2008 Apr;13(2):79-89. PMID: 18496600
# [3] Inglese, et al. Quantitative high-throughput screening: a titration-based approach that efficiently identifies biological activities in large chemical libraries. Proc Natl Acad Sci. 1;103(31):11473-8. 2006. PMID: 16864780
# [4] Quinn et al. A homogeneous method for investigation of methyl-dependent protein-protein interactions in epigenetics. Nucleic Acids Res., 38(2):e11. 2010. PMID: […]
# [5] Baell,Holloway. New substructure filters for removal of pan assay interference compounds (PAINS) from screening libraries and for their exclusion in bioassays. J Med Chem. 53(7):2719-40. 2010. PMID: 20131845
# NIH Molecular Libraries Probe Production Network [MLPCN]
# NIH Chemical Genomics Center [NCGC]
# Structural Genomics Consortium (SGC)
# To each well of a 1,536w plate, 2ul of JMJD2A-Tudor (final 100nM) and 1ul biotinylated histone peptide methylated at Lys4 [b-H3(1-18)K4me3] (final 50nM) were added in 1x PBS buffer, pH 7.4, containing 0.01% Tween-20, using a nanoliter dispenser. Formation of a protein-peptide complex proceeded at room temperature for 30 min. A Kalypsys pin-tool transferred 23nl of library compound solution in DMSO to each well. Following a 30 min incubation of the protein-peptide complex with compounds at room temperature, a mixture of 40 µg/mL each streptavidin-coated donor and nickel chelate acceptor AlphaScreen beads (final 10 µg/mL) was added in a 1ul dispense for a final volume of 4ul, followed by a brief centrifugation (1000 rpm, 1 min). Plates were incubated protected from the light for 20 min at room temperature. Microplates were then read on an EnVision multilabel plate reader using the 1,536 plate HTS AlphaScreen aperture (excitation time 80 ms, measurement time 240 ms).
# On the % scale 0 is the no-effect control and ±100 the full control effect; potency means the concentration at half of the fitted maximal effect.
Compound,"activity change, negative = inhibition",Potency
CCc1nnc2c3ccccc3nc(N3CCN(c4ccc(C)cc4C)CC3)n12,-20.1%,
CCS(=O)(=O)c1cc([N+](=O)[O-])c(Sc2ccccc2N)s1,,44.7 µM (active)
COC(=O)c1cnn(-c2ccc(C(=O)Nc3ccc(OC(F)(F)F)cc3)cc2)c1N,-18%,
CCc1c(C)nc(N2CCN(Cc3ccccc3)CC2)[nH]c1=O,-6.58%,
Cc1ccc(CCNC(=O)c2ccc(CS(=O)(=O)Cc3cccc(C)c3)o2)cc1,-25.1%,
COc1ccc(CCNC(=O)CCc2c(C)nc3c(c(C)nn3-c3ccc(C)c(C)c3)c2C)c(OC)c1OC,-14.5%,
CCOC(=O)c1ccc(NC(=O)c2nc[nH]c2C(=O)NCc2ccccc2)cc1,-6.99%,
CCOC(=O)c1[nH]cnc1C(=O)NC1CCCCC1,,3.98 µM (active)
Cc1cccc(-n2ncc(C(=O)N3CCC(C)CC3)c2C2CCN(C(=O)OC(C)(C)C)CC2)c1,-5.18%,
COc1ccc(-c2cc3ncccc3cn2)cc1,-16.9%,
CN(C)CCCn1c(SCc2ccc(Cl)cc2)nnc1-c1ccncc1,,20 µM (active)
Cc1onc(C(=O)NN)c1-c1csc(COc2ccccc2)n1,-5.43%,
c1ccc(COc2ccccc2CNCc2cccnc2)cc1,-35.1%,
CCOC(=O)c1c(NC(=O)CSc2nccc(=O)[nH]2)sc(C)c1C,-13.9%,
O=C(CCS(=O)(=O)c1ccc2c(c1)NC(=O)CO2)Nc1cccc(C(F)(F)F)c1,-2.96%,
CCC(=O)N1CCc2cc(S(=O)(=O)NC(CC(C)C)C(=O)NCCc3cccc(C)c3)ccc21 (stereo not drawn),-1.67%,
CCC(=C/c1sc2ccc3ccccc3c2[n+]1C)/C=C1\Sc2ccc3ccccc3c2N1C,,50.1 µM (active)
O=C(NCCN1C(=O)C2C3C=CC(C3)C2C1=O)Nc1ccccn1 (stereo not drawn),-10.6%,
COc1ccc(-n2c(SCC(N)=O)nc3c(oc4ccccc43)c2=O)cc1,-1.45%,
COc1cccc2c1cc1c(=O)n(CC(=O)N3CCN(c4cccc(Cl)c4)CC3)nc(C)n12,-10.5%,
COc1ccccc1C(=O)Nc1ccc(Nc2ccccc2)cc1,3.79%,

Compound,"activity change, negative = inhibition",Potency
CC(=O)N1CCN(CC(=O)Nc2ccc(SC(F)F)cc2)CC1,-9.59%,
Cc1ccc(-n2nc(C)c3c(C)cc(=O)n(CC(=O)Nc4ccc(C(C)C)cc4)c32)cc1,-1.33%,
Cn1c(=O)c2c(nc(SCC(=O)Nc3ccc(F)cc3)n2Cc2ccc(Cl)cc2)n(C)c1=O,-12.7%,
Cc1ccc2[nH]c3c(=O)n(CC(=O)NC(C)C)ncc3c2c1,-6.8%,
CCCN(C(=O)Cn1cc(S(=O)(=O)N2CCN(c3ccccc3F)CC2)c2ccccc2c1=O)c1cccc(C)c1,-9.25%,
CCCCOc1ccc(Cn2c(=O)oc3ccc(C)cc32)cc1OC,61.2%,
COc1cc(C#Cc2ccc3cc(CCCO)oc(=O)c3c2)cc(OC)c1,-33.8%,
O=C(Cn1nc(Cc2cccnc2)c2ccccc2c1=O)N1CCN(c2ccccc2F)CC1,-17.9%,
NS(=O)(=O)c1ccc(NC(=O)CSc2nnc3c(n2)[nH]c2ccccc23)cc1,-6.12%,
CN1C(=O)c2[nH]nc(-c3ccc(F)cc3)c2C1c1ccccn1 (stereo not drawn),7.23%,
O=C(OCC#CCSc1nnc(-c2ccco2)o1)c1ccc(F)cc1,23.8%,
CCC(=O)N1CCc2cc(Br)cc(S(=O)(=O)Nc3ccc(C)cc3C)c21,-6.73%,
CCc1c(C)[nH]c(=S)c(C#N)c1C,,3.98 µM (active)
O=C(Cn1c(=O)n(Cc2ccccc2)c(=O)c2sc3ccccc3c21)Nc1ccccc1F,0.683%,
CCc1nn(CC(=O)NCC(C)c2ccccc2)c(=O)c2cc3occc3n12 (stereo not drawn),1.34%,
CCOC(=O)C1CCCN(C(=O)c2ccc3c(c2)sc2nc(-c4ccc(CC)cc4)cn23)C1 (stereo not drawn),-4.28%,
FC(F)(F)c1cc(Nc2nc3ccccc3c3nncn23)ccc1Cl,-8.56%,
Cc1nn2c(=O)cc(COC(=O)CNC(=O)c3ccc(F)cc3)nc2s1,-14.3%,
Cc1cc(NC(=O)CSc2ncc(C(=O)Nc3ccc(Cl)cc3)c(=O)n2C)no1,3.57%,
COc1ccc(/C=N/N=C2/C(=O)Nc3ccccc32)cc1O,-12.8% [at 11.4 µM],
COc1ccc(-c2cc(C(=O)N3CCN(c4ccc(F)cc4)CC3)no2)cc1,-20.4%,

Compound,"activity change, negative = inhibition",Potency
COc1ccc(/C=C/c2nc(C#N)c(NCc3ccc(F)cc3)o2)cc1OC,-17.6%,
O=[N+]([O-])c1ccc(Oc2ccc(F)cc2Br)c2ccncc12,,44.7 µM (active)
Cc1nc(Cl)c(C#N)c2c1CCCC2,-0.685%,
O=C(COC(=O)Cc1ccc(F)cc1)Nc1cc(S(=O)(=O)N2CCOCC2)ccc1N1CCCC1,-18.7%,
Cc1ccc(Cl)cc1NC(=O)CCC(=O)N1CC(C)Sc2ccccc21 (stereo not drawn),0%,
c1ccc(-c2nnc3n2NC(c2ccc4c(c2)OCO4)S3)cc1 (stereo not drawn),,22.4 µM (active)
CC(O)CNCCOc1cccc(Oc2ccccc2)c1 (stereo not drawn),,3.55 µM (active)
O=C(Nc1ccccc1)C1CC(=O)n2c(nc3ccccc32)N1 (stereo not drawn),,8.91 µM (active)
Cc1nnc(C)n1-c1ccc(C(=O)Nc2cccc(Br)c2)cc1,-7.42%,
Cc1nc2ccccc2nc1N/N=C/c1ccc(O)cc1O,,14.1 µM (active)
CC(=O)c1ccc(NC(=O)COc2ccccc2-c2nc(-c3ccccc3)no2)cc1,-25.5%,
COc1cc(OC)cc(-c2c(-c3ccc(F)cc3)c3cc(-c4ccc5cc[nH]c5c4)ccc3n2C)c1,-22.9%,
Cc1ccc(Cn2cc(CCC(=O)NCc3ccc(OC(C)C)cc3)c3ccccc32)cc1,0%,
O=C(/C=C/c1ccccc1[N+](=O)[O-])OCC(=O)N1CCCC1,10.1%,
S=c1[nH]nc(-c2ccc(Cl)cc2)n1CC1CCCO1 (stereo not drawn),,8.91 µM (active)
CC(C)(C)c1ccc(C(=O)N2CCC(c3nc(-c4ccc(S(=O)(=O)N5CCCC5)cc4)no3)CC2)cc1,-27.7%,
CN(C(=O)c1ccc2c(c1)N(Cc1cccc(Cl)c1)C(=O)c1ccccc1S2=O)C1CCCCC1 (stereo not drawn),-29.2%,
COc1ccc(CN2CCC(=O)c3ccccc3S2(=O)=O)cc1,-16.6%,
COC(=O)c1cccc(Cn2nnc3sc4c(c3c2=O)CCC(C(C)(C)C)C4)c1 (stereo not drawn),-4.09%,
O=C(NCC1CCN(Cc2ccccc2Cl)CC1)Nc1cccc(Cl)c1,-14.1%,
COc1cccc(NC(=O)Cn2c(=O)cc(C)c3c(C)nn(-c4cccc(F)c4)c32)c1,-6%,
